The source of these data is PubChem BioAssay (EPA / NIEHS).

Read-out in assay [1]: TIMP metallopeptidase inhibitor 1 (TIMP1), TIMP1 (gene 7076)
Briefly: BSK_hDFCGF_TIMP1: BioMAP Diversity Plus: hDFCGF Assay for TIMP metallopeptidase inhibitor 1 (TIMP1) Biomarker Activity (AID 2283062). The following applies: primary human foreskin fibroblasts; actives raise or lower the signal. The gist of the method: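 Fibroblasts from human foreskin are treated with test chemical and harvested at 24 h. TIMP-1 is quantified by ELISA, and gain or loss of signal is scored against DMSO.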

Read-out in assay [2]: Monokine induced gamma interferon (MIG), CXCL9 (gene 4283)
In words: BSK_hDFCGF_MIG: BioMAP Diversity Plus: hDFCGF Assay for Monokine induced gamma interferon (MIG) Biomarker Activity (AID 2283063). Particulars: primary human foreskin fibroblasts; actives raise or lower the signal. The gist of the method:
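MIG signal, determined by ELISA, reflects 24 h chemical exposure of human skin primary fibroblasts. DMSO serves as negative control and baseline.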

Read-out in assay [3]: Matrix Metallopeptidase 1 (MMP1), MMP1 (gene 4312)
In words: BSK_hDFCGF_MMP1: BioMAP Diversity Plus: hDFCGF Assay for Matrix Metallopeptidase 1 (MMP1) Biomarker Activity (AID 2283064). The following applies: primary human foreskin fibroblasts; actives raise or lower the signal. Put shortly:
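MMP1 levels quantified by ELISA 24 h after dosing human dermal fibroblast cultures, with parallel SRB total-protein staining for overt cytotoxicity. Data fitted in both directions against DMSO baseline.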

Read-out in assay [4]: Vascular cell adhesion molecule 1 (VCAM1), VCAM1 (gene 7412)
Briefly: BSK_hDFCGF_VCAM1: BioMAP Diversity Plus: hDFCGF Assay for Vascular cell adhesion molecule 1 (VCAM1) Biomarker Activity (AID 2283065).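 For AC50: VCAM-1 protein level quantified by ELISA after 24 h chemical exposure.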 Particulars: primary human foreskin fibroblasts; actives raise or lower the signal. Put shortly:
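Cells are dosed, cultured for 24 h, then VCAM-1 is quantified by ELISA; signal increases and decreases are both fitted relative to DMSO.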

Read-out in assay [5]: Plasminogen activator inhibitor-1 (PAI1), SERPINE1 (gene 5054)
In words: BSK_hDFCGF_PAI1: BioMAP Diversity Plus: hDFCGF Assay for Plasminogen activator inhibitor-1 (PAI1) Biomarker Activity (AID 2283066). Particulars: primary human foreskin fibroblasts; actives raise or lower the signal. The gist of the method: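 ELISA readout of PAI-1 from primary human skin fibroblast cultures, 24 h after compound addition. Gain or loss of signal was fitted bidirectionally against DMSO baseline.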

Read-out in assay [6]: Intercellular Adhesion Molecule 1 (ICAM1), ICAM1 (gene 3383)
In words: BSK_KF3CT_ICAM1: BioMAP Diversity Plus: KF3CT Assay for Intercellular Adhesion Molecule 1 (ICAM1) Biomarker Activity (AID 2283067). The following applies: primary human keratinocytes with fibroblasts; actives raise or lower the signal. Put shortly: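 Dose the keratinocyte/fibroblast co-culture, wait 24 h, measure ICAM-1 by ELISA, then fit increases or decreases against DMSO. Cytotoxicity is checked in parallel cultures by SRB total-protein staining.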

Read-out in assay [7]: Interferon-gamma inducible Protein 10 (IP10), CXCL10 (gene 3627)
In words: BSK_KF3CT_IP10: BioMAP Diversity Plus: KF3CT Assay for Interferon-gamma inducible Protein 10 (IP10) Biomarker Activity (AID 2283068). Particulars: primary human keratinocytes with fibroblasts; actives raise or lower the signal. The gist of the method: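 KF3CT co-culture (keratinocytes + foreskin fibroblasts), 24 h compound, IP-10 by ELISA; bidirectional fit vs DMSO baseline.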

Assay [8] can be described thus: BSK_KF3CT_SRB: Viability Assessment in the BioMAP Diversity Plus: KF3CT Assay (AID 2283069). The following applies: primary human keratinocytes with fibroblasts. Put shortly:
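Cytotoxicity was gauged by SRB staining (0.1% SRB, 10% TCA fixation, 560 nm) of parallel cultures at 24 h. The cells were primary human skin keratinocytes co-cultured with fibroblasts, and activity was fitted in both directions against DMSO.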

Read-out in assay [9]: Interleukin-1 alpha (IL1a), IL1A (gene 3552)
In words: BSK_KF3CT_IL1a: BioMAP Diversity Plus: KF3CT Assay for Interleukin-1 alpha (IL1a) Biomarker Activity (AID 2283070). The following applies: primary human keratinocytes with fibroblasts; actives raise or lower the signal. Put shortly: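 IL-1a was detected by ELISA 24 h after chemical treatment of a co-culture of human skin keratinocytes and foreskin fibroblasts. Gain or loss of signal was fitted against the DMSO baseline.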

Read-out in assay [10]: TIMP metallopeptidase inhibitor 2 (TIMP2), TIMP2 (gene 7077)
Briefly: BSK_KF3CT_TIMP2: BioMAP Diversity Plus: KF3CT Assay for TIMP metallopeptidase inhibitor 2 (TIMP2) Biomarker Activity (AID 2283071). The following applies: primary human keratinocytes with fibroblasts; actives raise or lower the signal. Put shortly:
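ELISA readout of TIMP-2 in keratinocyte plus foreskin fibroblast co-cultures (human skin primary cells), 24 h post-dose. Gain or loss of signal fitted relative to DMSO.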

Read-out in assay [11]: Transforming growth factor beta 1 (TGFb1), TGFB1 (gene 7040)
Briefly: BSK_KF3CT_TGFb1: BioMAP Diversity Plus: KF3CT Assay for Transforming growth factor beta 1 (TGFb1) Biomarker Activity (AID 2283072). Particulars: primary human keratinocytes with fibroblasts; actives raise or lower the signal. The gist of the method: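 Read-out: ELISA for TGF-b1 in keratinocyte/foreskin fibroblast human skin co-culture, 24 h after dosing; bidirectional curve fit vs DMSO baseline; gain or loss of signal scored.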

Read-out in assay [12]: C-C motif chemokine 2 (Homo sapiens) (UniProt P13500)
Briefly: BSK_KF3CT_MCP1: BioMAP Diversity Plus: KF3CT Assay for Monocyte Chemoattractant Protein 1 (MCP1/CCL2) Biomarker Activity (AID 2283073). The following applies: primary human keratinocytes with fibroblasts; actives raise or lower the signal. The gist of the method:
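Keratinocytes and foreskin fibroblasts were co-cultured, dosed with chemical, and sampled 24 h later. MCP-1 was quantified by ELISA, and the endpoint was analyzed with bidirectional fitting using DMSO as negative control.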

Read-out in assay [13]: Matrix Metallopeptidase 9 (MMP9), MMP9 (gene 4318)
In words: BSK_KF3CT_MMP9: BioMAP Diversity Plus: KF3CT Assay for Matrix Metallopeptidase 9 (MMP9) Biomarker Activity (AID 2283074).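 For AC50: MMP9 protein level quantified by ELISA in the co-culture.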 Particulars: primary human keratinocytes with fibroblasts; actives raise or lower the signal. The gist of the method: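 MMP-9 quantified by ELISA after 24 h chemical treatment of primary human skin keratinocyte/fibroblast co-cultures; gain or loss fitted against DMSO, with parallel SRB staining (0.1% SRB, 560 nm) for overt cytotoxicity.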

Read-out in a further assay: CD40, CD40 (gene 958)
Briefly: BSK_LPS_CD40: BioMAP Diversity Plus: LPS Assay for CD40 Biomarker Activity (AID 2283076). Particulars: primary human HUVEC with PBMC; actives raise or lower the signal. The gist of the method: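 CD40 signal, measured by ELISA, is fitted in both directions relative to DMSO vehicle. The system is an LPS-driven human vascular primary co-culture of endothelial cells and PBMC, sampled 24 h after compound addition.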

Read-out in assay [14]: E-selectin (Homo sapiens) (UniProt P16581)
In words: BSK_LPS_Eselectin: BioMAP Diversity Plus: LPS Assay for Eselectin Biomarker Activity (AID 2283077). Particulars: primary human HUVEC with PBMC; actives raise or lower the signal. Put shortly:
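Signal of E-selectin, detected by ELISA, served as the endpoint; cells were umbilical vein endothelium with PBMC, read 24 h after treatment. DMSO defined baseline, and both increases and decreases were fitted.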

Read-out in assay [15]: Interleukin-8 (IL8), CXCL8 (gene 3576)
In words: BSK_LPS_IL8: BioMAP Diversity Plus: LPS Assay for Interleukin-8 (IL8) Biomarker Activity (AID 2283078). Particulars: primary human HUVEC with PBMC; actives raise or lower the signal. Put shortly:
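Endothelial cells and PBMC from human donors are co-cultured, treated with chemicals and LPS, then assayed for IL-8 by ELISA after 24 h. Parallel SRB staining (0.1% SRB after 10% TCA fixation, 560 nm) flags cytotoxicity.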

Assay [16] can be described thus: BSK_LPS_SRB: Viability Assessment in the BioMAP Diversity Plus: LPS Assay (AID 2283079).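 Note: total protein by sulforhodamine B absorbance as a cytotoxicity measure; measured one day after compound addition; fitted in both directions against DMSO so loss or gain of signal counts.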 The following applies: primary human HUVEC with PBMC. The gist of the method: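 Overt cytotoxicity was gauged by sulforhodamine B total-protein staining in a primary human vascular endothelial and mononuclear cell co-culture 24 h post-dosing. Activity was fitted in both directions relative to DMSO.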

Read-out in assay [17]: Interleukin-1 alpha (IL1a), IL1A (gene 3552)
In words: BSK_LPS_IL1a: BioMAP Diversity Plus: LPS Assay for Interleukin-1 alpha (IL1a) Biomarker Activity (AID 2283080). Particulars: primary human HUVEC with PBMC; actives raise or lower the signal. The gist of the method: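 Measured: IL-1 alpha via ELISA at 24 h in LPS-activated human umbilical vein endothelium–PBMC co-culture. Baseline: DMSO, bidirectional fitting.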

Read-out in assay [18]: Monocyte Chemoattractant Protein-1 (MCP1), CCL2 (gene 6347)
Briefly: BSK_LPS_MCP1: BioMAP Diversity Plus: LPS Assay for Monocyte Chemoattractant Protein-1 (MCP1) Biomarker Activity (AID 2283081).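 For AC50: secreted MCP-1 protein quantified by ELISA in culture supernatant.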 Particulars: primary human HUVEC with PBMC; actives raise or lower the signal. Put shortly: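 LPS-stimulated HUVEC/PBMC co-culture; chemical, 24 h; MCP-1 by ELISA; bidirectional fit vs DMSO; cytotoxicity via SRB (0.1% stain, 10% TCA fix, 560 nm) in parallel wells.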

Active and inactive are the calls of the source. Rule for the calls: active = hit-call score of the fitted dose curve at least 0.9, where 1 is the maximum; inactive = score below 0.9.

E-selectin (Homo sapiens), sequence (P16581 whole entry, looked up): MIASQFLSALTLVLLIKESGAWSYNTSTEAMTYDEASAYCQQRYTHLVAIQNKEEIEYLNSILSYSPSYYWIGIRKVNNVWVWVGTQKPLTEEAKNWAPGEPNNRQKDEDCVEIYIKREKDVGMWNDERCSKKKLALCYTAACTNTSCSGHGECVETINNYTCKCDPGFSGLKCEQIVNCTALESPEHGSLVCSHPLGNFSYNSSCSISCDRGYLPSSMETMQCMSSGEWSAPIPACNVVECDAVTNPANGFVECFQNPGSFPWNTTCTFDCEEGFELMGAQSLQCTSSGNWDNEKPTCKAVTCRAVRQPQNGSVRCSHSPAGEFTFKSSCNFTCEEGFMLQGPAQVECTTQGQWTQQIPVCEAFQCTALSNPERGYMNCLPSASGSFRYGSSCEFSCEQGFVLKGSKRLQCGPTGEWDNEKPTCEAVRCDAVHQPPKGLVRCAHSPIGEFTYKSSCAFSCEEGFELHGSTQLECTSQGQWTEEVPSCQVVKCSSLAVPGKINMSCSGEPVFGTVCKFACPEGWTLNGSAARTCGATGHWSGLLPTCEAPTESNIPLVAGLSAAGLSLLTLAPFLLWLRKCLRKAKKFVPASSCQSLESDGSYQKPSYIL

Consider `O=C1O[C@H]([C@@H](O)CO)C(O)=C1O`, for which the outcome in assay [1], in assay [2], in [3], in [4], in assay [5] and in assay [6] was inactive. Moreover, the result in assay [7], in assay [8], in assay [9], in assay [10], in assay [11] and in assay [12] was inactive. Further, the outcome in assay [13] is “inactive”; with CD40, CD40 (gene 958) it was “inactive”; in assay [14], “inactive”; in assay [15], “inactive”; in [16], “inactive”; in assay [17], “inactive”. Besides, the result in assay [18] was inactive.

For `COc1cccc([C@H](O)C2CCN(CCc3ccc(F)cc3)CC2)c1OC`, the outcome in assay [1], in [2], in assay [3], in assay [4], in [5] and in assay [6] was inactive. Also, the result in [7], in assay [8], in assay [9], in [10], in assay [11] and in [12] was inactive. In addition, the outcome in assay [13] is “inactive”; with CD40, CD40 (gene 958), “inactive”; in assay [14], “inactive”; in assay [15] it was “inactive”; in [16], “inactive”; in assay [18] it was “inactive”.

For the molecule `OCCO`, the result in assay [1], in assay [2], in [3], in [4], in assay [5] and in [6] was inactive. Also, the outcome in assay [7], in assay [8], in [9], in assay [10], in assay [11] and in assay [13] was inactive. In addition, the outcome with CD40, CD40 (gene 958) is “inactive”; in assay [14] it was “inactive”; in assay [15] it was “inactive”; in assay [16] it was “inactive”; in assay [18] it was “inactive”.

As a reminder, the AC50 is the concentration giving half of the maximal activity seen. As for `Oc1ccc2ccccc2c1`, the outcome in assay [1], in assay [2], in assay [3], in [4], in assay [5] and in [6] was inactive. Also, the outcome in [7], in assay [8], in assay [9], in assay [10], in assay [11] and in assay [12] was inactive. The outcome in assay [13], in assay [15], in [16], in assay [17] and in assay [18] was inactive. The concentration at half-maximal activity (AC50) with CD40, CD40 (gene 958) was 22.1 µM (active); in assay [14], 16.1 µM (active).

Regarding `O=C(O)c1ccccc1C(=O)OCc1ccccc1`, the outcome in [1], in [2], in assay [3], in assay [4], in assay [5] and in assay [6] was inactive. Moreover, the outcome in assay [7], in [8], in assay [9], in [10], in assay [11] and in assay [12] was inactive. Also, the outcome in assay [13] is “inactive”; in the assay with CD40, CD40 (gene 958), “inactive”; in assay [14] it was “inactive”; in assay [15], “inactive”; in assay [16], “inactive”; in [18], “inactive”.

On to `CCCCCCCCCCCCO`, for which the AC50 is 36.4 µM (active) in assay [1]; 33.3 µM (active) in assay [2]; 31 µM (active) in assay [3]; 25.8 µM (active) in [4]; 29.7 µM (active) in assay [5]; 32.7 µM (active) in assay [6]. Further, the AC50 in assay [7] is 37.7 µM (active); in assay [8], 32.8 µM (active); in [9], 30.6 µM (active); in assay [10] it was 30 µM (active); in [11] it was 30.9 µM (active); in assay [12], 35 µM (active). The AC50 was 33 µM (active) in assay [13], 19.8 µM (active) in assay [14], 30.4 µM (active) in assay [16] and 34.8 µM (active) in assay [18]. The outcome in the assay with CD40, CD40 (gene 958) is “inactive”; in assay [15], “inactive”.

As to `CCCCCCCC[Si](OCC)(OCC)OCC`, the result in assay [1], in assay [2], in assay [3], in assay [4], in assay [5] and in [6] was inactive. The outcome is “inactive” in assay [8]; “inactive” in [9]; “inactive” in assay [10]; “inactive” in [11]; “inactive” in assay [12]; “inactive” with CD40, CD40 (gene 958). In addition, the result in [14], in assay [15], in assay [16], in assay [17] and in assay [18] was inactive. The AC50 was 37.5 µM (active) in assay [7] and 27.6 µM (active) in assay [13].
